Laboratory results as given in PubChem BioAssay (NCI).
The panel holds about 83,000 compounds, 20% with a hit somewhere; the sample as a whole holds those more often.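 Values shown are percent growth following 48 h exposure of cells in 96-well plates to a single concentration of compound; below 10 was considered active.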 Calls of active or inactive are those of the source.

System: CAKI-1 renal
Test: NCI-60 one-dose screen, 48 h (100 = growth as untreated, 0 = no growth, -100 = all killed)
Settings: 10 µM unless noted
Protocol: Growth inhibition of the CAKI-1 human tumor cell line is measured as a screen for anti-cancer activity. Cells are grown in 96 well plates and exposed to the test compound for 48 hours. Compounds are tested at a single concentration, which is 10^-5 M for most compounds. The reported endpoint is percent growth (GI% or GIPRCNT), where numbers from 0 - 100% represent growth inhibition, and numbers from -100% - 0 represent cell death. For example, a value of 40 represents 60% growth inhibition. A value of 0 means no net growth occurred over the course of the experiment. A value of -40 indicates 40% of cells at the beginning of the experiment died by the end of the experiment. A value of -100 means all cells are dead at the end of the experiment.
NCI-60 Human Tumor Cell Lines Screen was performed using the standard one-dose NCI protocol, which is described in more detail at https://dtp.cancer.gov/discovery_development/nci-60/default.htm.
Compounds with GIPRCNT values below 10 were considered active. Activity score was based on GIPRCNT using the following formula: […]
Score is 0 for GIPRCNT values of 100 or above, 50 for GIPRCNT values of 0, and 100 for GIPRCNT values of -100.

Row | Structure (SMILES) | growth
1 | CNc1ccc(Br)c2c1C(=O)c1ccccc1C2=O | 100% (inactive)
2 | C=C(C)[C@@H]1CC[C@]2(C(=O)O)CC[C@]3(C)[C@H](CC[C@@H]4[C@@]5(C)C[C@@H](CC#Cc6ccc(C(F)(F)F)cc6)[C@H](O)C(C)(C)[C@@H]5CC[C@]43C)[C@@H]12 | 50% (inactive)
3 | CC(=O)Nc1ccc(/C=C/C(=O)c2ccccc2)cc1 | 104% (inactive)
4 | C=CCn1c2ccccc2c2c3c(c4c5ccccc5n(CC=C)c4c21)C(=O)N(O)C3=O | -70.6% (active)
5 | COc1ccc(C(=O)N2NC(=O)/C(=C/c3ccc(Br)cc3)N=C2c2ccccc2)cc1 | 96.9% (inactive)
6 | CCOC(=O)CC(=O)OC | 91.2% (inactive)
7 | CCN(CC)CCOc1ccc(Cl)c(C)c1 | 102% (inactive)
8 | COc1ccc(N2CCN(Cc3cc(C(=O)/C=C/c4c[nH]c5ccccc45)ccc3O)CC2)cc1 | 90.2% (inactive)
9 | c1cc(C2=N[C@@H]3c4ccccc4C[C@@H]3O2)nc(C2=N[C@@H]3c4ccccc4C[C@@H]3O2)c1 | 92.4% (inactive)
10 | CCOC(=O)c1cn2c3c(cc(C)cc3c1=O)C(=O)/C(=C/c1ccccc1)C2 | 73.3% (inactive)
11 | COc1cc(/C=C/c2cc(/C=C/c3ccc(O)c(OC)c3)n(C(N)=O)n2)ccc1O | 14.1% (inactive)
12 | COc1ccc(C(=O)n2nc(/C=C/c3ccc(O)c(OC)c3)cc2/C=C/c2ccc(O)c(OC)c2)cc1 | 20.4% (inactive)
13 | Clc1cc(Cl)c2nc(-c3ccc(-c4ccc(/C=N/NC5=NCCN5)cc4)s3)cn2c1 | 91.9% (inactive)
14 | COc1ccc(Nc2nn3c(-c4ccccc4)cc(-c4ccccc4)nc3c2C(N)=O)c(OC)c1 | 77.4% (inactive)
15 | COc1ccc(S(=O)(=O)Nc2cc(/C=C\c3cc(OC)c(OC)c(OC)c3)cc(OC)c2OC)cc1 | 22.9% (inactive)
16 | COc1ccc(-c2nc(SCCC(C)C)nc(Nc3ccc(F)c(Cl)c3)c2C#N)cc1 | 75.5% (inactive)
17 | N=C(N)c1ccc(-c2cc(Cl)cc(Cl)c2)cn1 | 68.4% (inactive)
18 | NC(=O)CCCN1C/C(=C\c2ccccc2)C(=O)c2ccccc21 | 90.6% (inactive)
19 | COc1ccc(/C=N\NC(=O)CN2CCN(c3cc4c(cc3F)c(=O)c(C(=O)N/N=C/c3ccc(OC)c(OC)c3)cn4C3CC3)CC2)cc1OC | 88.2% (inactive)
20 | CCCCCc1cc[n+](CC(=O)c2ccc([N+](=O)[O-])cc2)cc1 | 113% (inactive)

Row | Structure (SMILES) | growth
21 | CN(C)c1nc2c(N)ncnc2n1C1OC(CO)C(O)C1O (stereo not given) | 99.3% (inactive)
22 | COC(=O)c1nc(-c2ccccc2)oc1S(=O)(=O)N1CCN(c2cccc(Cl)c2)CC1 | 32.6% (inactive)
23 | C=C(C)[C@@H]1C[C@@H]2Cc3cc(Cl)ccc3N1O2 | 95.9% (inactive)
24 | COc1cc(-c2nc(N=Nc3c(O)[nH]c4ccc(Br)cc34)[nH]c(=O)c2C#N)cc(OC)c1OC | 91.1% (inactive)
25 | CCOC(=O)c1cc(C(=O)c2cc(OC)c(OC)c(OC)c2)n2c1ccc1ccccc12 | 27.3% (inactive)
26 | CN(CCCCCl)P(=O)(OCc1ccc([N+](=O)[O-])o1)C(F)(F)C[C@H](NC(=O)CNC(=O)c1ccc(N=[N+]=[N-])cc1)C(=O)NCCc1ccc(O)cc1 (stereo not given in full) | 105% (inactive)
27 | CN(C)CC(C(=O)c1ccccc1)c1ccccc1 (stereo not given) | -2.87% (active)
28 | COc1ccc2[nH]c(=O)c(/C=N/Nc3nc(-c4ccccc4)cs3)c(O)c2c1 | 43.7% (inactive)
29 | C=C1CCC2C3(C)COC(c4c(OC)cccc4OC)OC3CCC2(C)C1C/C=C1/C(=O)OCC1O (stereo not given) | 172% (inactive)
30 | Cc1ccc(Cc2c(C=O)nc(N)[nH]c2=O)c2ccccc12 | 92.7% (inactive)
31 | COc1ccc(-c2nc3sccn3c2/C=C/C(=O)c2cc(F)cc(F)c2)cc1 | 57.1% (inactive)
32 | O=C(Nc1ccncc1)C(=O)c1cn(S(=O)(=O)c2ccc(Cl)cc2)c2ccccc12 | 44.9% (inactive)
33 | N=C(N)c1ccc(-c2ccc(-c3cncc4ccccc34)s2)cc1F | -87.5% (active)
34 | O=C1Nc2ccc3c(c2/C1=C\c1cc2c(cc1Br)OCO2)OCO3 | -25.7% (active)
35 | CN(C)CCCN(c1nc(C(Cl)(Cl)Cl)ns1)c1nc(C(Cl)(Cl)Cl)ns1 | 43.9% (inactive)
36 | CCCCN(CCCC)C(=N)c1ccnc2ccccc12 | 108% (inactive)
37 | CCN(CC)c1ccc2[nH]c3c(C(N)=O)cc(=O)c(=O)c=3oc2c1 | -33.2% (active)
38 | Cc1ccc(Nc2nnc(-c3ccc(Cl)cc3)o2)c(C)c1 | 89.6% (inactive)
39 | CCOC(=O)CN1/C(=N/c2sc3c(c2C(=O)OCC)CCN(C(=O)OCC)C3)SC(=O)/C1=C\C(=O)OC | 86.6% (inactive)
40 | c1ccc(-c2cn(-c3ccccc3)c(-c3ccccc3)n2)cc1 | 98.4% (inactive)
